Measured values taken from the supplement of paper PMC11150407.
Where a name gives a salt, the structure may show the parent alone. Screen size: about 2,100 compounds; about 180 (8.6%) showed an effect of 50% or more. The sample holds strong results, similar compounds and a random draw of the others, so the mix is not that of the screen.

Test system: MOLM1 and UCSD/AML1 (averaged)
Assay: cell viability relative to DMSO control (POC); higher = less growth inhibition
Settings: 1 µM; 72 h
Method: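 Primary viability screen in the 3q26 EVI1-high AML cell lines MOLM1 and UCSD/AML1 (1.5e3 cells/well, 384-well), compounds at 1 uM for 72 h. ATP CellTiter-Glo read-out given as percent of viable cells over DMSO control (POC), averaged over duplicates. DMSO was the negative control and 5 uM etoposide the positive control. This mapping covers the MicroSource Spectrum and Selleck anticancer libraries (drug names).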

| Compound | cell viability [%] |
| --- | --- |
| CC(C)C[C@H](N)C(=O)N[C@@H](C)C(=O)O | 98.2 |
| CC(=O)OC(C)(C)[C@@H]1Cc2cc3ccc(=O)oc3cc2O1 | 100 |
| CCNC(=O)c1noc(-c2cc(C(C)C)c(O)cc2O)c1-c1ccc(CN2CCOCC2)cc1 [Luminespib (AUY-922, NVP-AUY922)] | 2.13 |
| O=C(O)[C@H](O)[C@@](O)(Cc1ccc(O)cc1)C(=O)O | 92.1 |
| C/C=C(\C)C(=O)O[C@@H]1c2c(ccc3ccc(=O)oc23)OC(C)(C)[C@@H]1OC(C)=O | 101 |
| OCc1c[nH]c2ccccc12 | 87.2 |
| c1ccc2c(CCNc3ccc(Nc4ccncc4)cc3)c[nH]c2c1 | 43.4 |
| N[C@@H](Cc1c[nH]c2ccccc12)C(=O)O | 89.5 |
| Cc1cc(O)c(C=O)c(O)c1C(=O)O | 121 |
| CC(=O)Oc1ccc2c(c1C(C)C)CCC1C(C)(C)CCC[C@]21C (stereo partly drawn) | 91.9 |
| CC1(C)CC23C(=O)CCC(O)C2(C)CCC13 (stereo not drawn) | 96.7 |
| CN1CCC(c2c(O)cc(O)c3c(=O)cc(-c4ccccc4Cl)oc23)C(O)C1 (stereo not drawn) [Flavopiridol (Alvocidib) HCl] | 1.36 |
| CC(C)CCC[C@@H](C)[C@H]1CC[C@H]2[C@@H]3C(=O)C=C4C[C@@H](O)CC[C@]4(C)[C@H]3CC[C@]12C | 95.7 |
| CCN(CC)CCNC(=O)COc1ccc(OC)cc1 | 97.5 |
| CCN(CC)CCCCNc1ncc2cc(-c3cc(OC)cc(OC)c3)c(NC(=O)NC(C)(C)C)nc2n1 | 36.8 |
| Nc1nc(Nc2ccc(S(N)(=O)=O)cc2)nn1C(=O)c1c(F)cccc1F | 53.8 |
| Cn1c(=O)c2c(ncn2CC(O)CO)n(C)c1=O (stereo not drawn) | 103 |
| CC(O)Cn1cnc2c1c(=O)n(C)c(=O)n2C (stereo not drawn) | 94.4 |
| Cn1c(=O)c(F)c(Nc2ccc(I)cc2F)c2c(=O)n(C[C@@H](O)CO)cnc21 | 24.8 |
| CC(C)c1cccc(=O)c(O)c1 | 93.6 |
| COc1cc2ccc(=O)oc2c(O)c1O | 88.3 |
| CC1(O)CC2C(CC1O)C2(C)C (stereo not drawn) | 87.5 |
| COc1cc(-c2coc3cc(OCc4ccccc4)c(OC)c(O)c3c2=O)cc(O)c1OC | 95.2 |
| NC(Cn1ccc(=O)c(O)c1)C(=O)O (stereo not drawn) | 92.7 |
| CC(=O)O[C@@H]1C[C@H]2C(C)(C)[C@@H](O)CC[C@]2(C)[C@H]2CC[C@@]3(C)[C@H](c4ccoc4)OC(=O)[C@H]4O[C@]43[C@@]21C [beta-DIHYDROGEDUNOL] | 90.3 |
| CC(=O)N[C@@H](Cc1c[nH]c2ccccc12)C(=O)O | 106 |
| CC(C)C[C@@H](NC(=O)[C@H](C)NC(=O)CNC(=O)[C@@H](NC=O)C(C)C)C(=O)N[C@@H](C)C(=O)N[C@@H](C(=O)N[C@H](C(=O)N[C@H](C(=O)N[C@@H](Cc1c[nH]c2ccccc12)C(=O)N[C@H](CC(C)C)C(=O)N[C@@H](Cc1c[nH]c2ccccc12)C(=O)N[C@H](CC(C)C)C(=O)N[C@@H](Cc1c[nH]c2ccccc12)C(=O)N[C@H](CC(C)C)C(=O)N[C@@H](Cc1c[nH]c2ccccc12)C(=O)NCCO)C(C)C)C(C)C)C(C)C | 5.86 |
| CC(=O)N[C@@H](Cc1c[nH]c2ccccc12)C(N)=O | 101 |
